Test results from PubChem BioAssay (NCATS).
Records with an inconclusive call do not appear. Active and inactive are the calls of the source. Unless noted, calls come from the whole dose curve; as a rule, active = well fitted curve in the direction sought with a large enough effect; inconclusive = small, poorly fitted or top-dose-only effect, or another doubt; inactive = no such curve, though single readings can be large; an effect the other way counts as inactive or inconclusive.

Legend:
[1] = Cell Viability - BJ (AID 421; calls by dose curve;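 note: potency is the fitted concentration of half-maximal effect; cells exposed to compound for 40 hours at 37 °C before readout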); details: BJ fibroblast viability, qHTS
Procedure, shortened: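 Cytotoxicity as drop in intracellular ATP (CellTiter-Glo, 20 min RT) after 40 hr compound exposure of BJ fibroblasts at 37 °C. Titrations scaled between DMSO and 100 uM tamoxifen, Hill-fitted for AC50.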

[2] = Cell Viability - HepG2 (AID 433; calls by dose curve;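 note: potency is the fitted concentration of half-maximal effect; potency for ATP loss meaning cytotoxicity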); details: qHTS
Procedure, shortened: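 HepG2 cells, 1500 per well, treated 40 hr at 37 °C in complete medium; viability from intracellular ATP by CellTiter-Glo luminescence. Normalized to DMSO and 100 uM tamoxifen; AC50 from Hill fit of qHTS concentration-response.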

[3] = Cell Viability - HUV-EC-C (AID 542); details: HUV-EC-C endothelial cell viability, qHTS; series mostly up to 92.2 µM; note: % is set by controls: 0 for no effect and ±100 for the full control effect; nearly all actives have a fitted effect of over 35% in size
Procedure, shortened: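 Cells were seeded at 1000 per well and incubated 5 hr at 37 °C before compound addition. After 40 hr at 37 °C, CellTiter-Glo reagent was added for 20 min and luminescence read. AC50 values came from Hill-equation modelling.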

[4] = Cell Viability - Renal Proximal Tubule (AID 545); details: renal proximal tubule cells viability, primary cells of rat origin; activity change, negative = cytotoxicity: at 91.7 µM (top of the series);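 note: 0% = DMSO only and -100% = 100 µM tamoxifen; nearly all actives have a fitted effect of over 40% in size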
Procedure, shortened: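 Rat renal proximal tubule primary cells, 1000/well, exposed to compounds for 40 hr at 37 °C in complete medium; cellular ATP read by CellTiter-Glo luminescence. AC50 from concentration-response fitted with standard Hill equation.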

[5] = Cell Viability - Mesenchymal (AID 546); details: mesenchymal cells viability, qHTS; activity change, negative = cytotoxicity: at 91.7 µM (top of the series);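 note: cells exposed to compound for 40 hours before reading; 0% = DMSO only and -100% = 100 µM tamoxifen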
Procedure, shortened: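 In this qHTS cytotoxicity format, glomerulus-derived human mesenchymal kidney cells received compound for 40 hr, then luciferase-based ATP quantitation. Concentration-response data were fitted with the Hill equation.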

[6] = MultiTox-Fluor Cytotoxicity Assay - LYMP1-003 - Dead Cells (AID 961); details: LYMP1-003 lymphoblastoid cells, dead-cell protease fluorescence; series mostly up to 92.2 µM; note: nearly all actives have a fitted effect of over 70% in size
Procedure, shortened: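 Dead-cell protease release, detected as bis-AAF-R110 fluorescence at 485/520 nm, was measured in LYMP1-003 cells after 16 h compound treatment at 37 C. AC50 values came from Hill-modeled qHTS curves normalized to DMSO (0%) and 15 uM tetraoctylammonium bromide (100%).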

[7] = Cell Viability - LYMP2-003 (AID 965); details: LYMP2-003 lymphoblastoid cell viability; series mostly up to 92.2 µM;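 note: cells exposed to compounds for 24 h before reading; nearly all actives have a fitted effect of over 50% in size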; note: potency is the fitted concentration of half-maximal effect;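 for activity change, negative = cytotoxicity: 0% = DMSO only and full effect = 92 µM tetraoctylammonium bromide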
Procedure, shortened: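 Human lymphoblastoid LYMP2-003 cells, 2500/well, exposed to compounds for 24 h at 37 C in complete medium. Viability read as intracellular ATP by CellTiter-Glo luminescence; AC50 from Hill-equation fits of qHTS concentration-response data.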

[8] = Cell Viability - LYMP2-011 (AID 969); details: LYMP2-011 lymphoblastoid cells viability; series mostly up to 92.2 µM; note: nearly all actives have a fitted effect of over 60% in size; note: potency is the fitted concentration of half-maximal effect
Procedure, shortened: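 In this qHTS cytotoxicity format, compounds are tested across concentrations on human lymphoblastoid cells in complete medium for 24 hours at 37 C. Viability is taken as cellular ATP measured by luciferase luminescence.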

[9] = Cell Viability - LYMP2-013 (AID 970); details: LYMP2-013 lymphoblastoid cells viability; series mostly up to 92.2 µM; note: nearly all actives have a fitted effect of over 55% in size; note: potency is the fitted concentration of half-maximal effect
Procedure, shortened: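 Cytotoxicity is scored as a concentration-dependent drop in intracellular ATP in human lymphoblastoid cells after 24 hr compound exposure at 37 C. ATP is quantified by luciferase luminescence, and AC50 values come from Hill-equation modeling.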

[10] = Cell Viability - LYMP2-023 (AID 975); details: LYMP2-023 lymphoblastoid cell viability; series mostly up to 92.2 µM; note: nearly all actives have a fitted effect of over 55% in size; note: potency is the fitted concentration of half-maximal effect;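 for activity change, negative = cytotoxicity: plate controls were DMSO only for no effect and 92 µM tetraoctylammonium bromide control for full effect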
Procedure, shortened: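 Steps: seed 2500 human lymphoblastoid cells per well, incubate 5 hr at 37 C, add compound for 24 hr at 37 C, add CellTiter-Glo, hold 30 min at room temperature, read luminescence. AC50 derived by Hill modelling.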

[11] = Cell Viability - LYMP2-025 (AID 976); details: LYMP2-025 lymphoblastoid cell viability; series mostly up to 92.2 µM; note: potency is the fitted concentration of half-maximal effect;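 for activity change, negative = cytotoxicity: plate controls were DMSO only for no effect and tetraoctylammonium bromide control for full effect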
Procedure, shortened: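 Acute cytotoxicity is scored as a concentration-dependent fall in intracellular ATP, measured by luciferase luminescence, in human lymphoblastoid LYMP2-025 cells exposed to compound for 24 hours at 37 C. AC50 values come from standard Hill fits.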

[12] = Cell Viability - LYMP2-008 (AID 980); details: LYMP2-008 lymphoblastoid cell viability, qHTS; series mostly up to 92.2 µM; note: nearly all actives have a fitted effect of over 60% in size; note: potency is the fitted concentration of half-maximal effect; for activity change, negative = cytotoxicity: % is set by controls: 0 for no effect and ±100 for the full control effect
Procedure, shortened: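 Cells seeded at 2500/well and rested 5 hr at 37 C; compounds added over a concentration range and incubated 24 hr at 37 C; CellTiter-Glo added, 30 min at room temperature; luminescence read and AC50 fitted with Hill model.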

[13] = Cell Viability - LYMP2-014 (AID 983); details: LYMP2-014 lymphoblastoid cells, viability qHTS; series mostly up to 92.2 µM; note: nearly all actives have a fitted effect of over 50% in size; note: potency is the fitted concentration of half-maximal effect;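 for activity change, negative = cytotoxicity: plate controls were DMSO only for no effect and 92 µM tetraoctylammonium bromide for full effect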
Procedure, shortened: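 Cells are plated at 2500/well and left 5 hr at 37 C. Compounds are added across a concentration range and incubated 24 hr at 37 C in complete medium. CellTiter-Glo is added, and luminescence is read after 30 min at room temperature.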

[14] = Cell Viability - LYMP2-016 (AID 984); details: LYMP2-016 lymphoblastoid cell viability, qHTS; series mostly up to 92.2 µM; note: nearly all actives have a fitted effect of over 55% in size; note: potency is the fitted concentration of half-maximal effect; for activity change, negative = cytotoxicity: % is set by controls: 0 for no effect and ±100 for the full control effect
Procedure, shortened: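 Human lymphoblastoid LYMP2-016 cells, 2500 per well, treated with compounds for 24 h at 37 C. Viability read as intracellular ATP by CellTiter-Glo luminescence after 30 min at room temperature; AC50 from Hill fits of concentration-response.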

[15] = Cell Viability - LYMP2-026 (AID 989); details: LYMP2-026 lymphoblastoid cell viability, qHTS; series mostly up to 92.2 µM; note: nearly all actives have a fitted effect of over 50% in size; note: potency is the fitted concentration of half-maximal effect
Procedure, shortened: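 Cells are seeded at 2500 per well and held 5 hr at 37 C. Compounds are added in concentration series for 24 hr, then CellTiter-Glo reagent is applied and luminescence read.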

[16] = Cell Viability - LYMP1-002 - Assay at 40 hr (AID 994); details: LYMP1-002 lymphoblastoid cell viability; series mostly up to 92.2 µM; note: nearly all actives have a fitted effect of over 60% in size; note: potency is the fitted concentration of half-maximal effect
Procedure, shortened: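 Cells are plated at 2500 per well and rested 5 hr at 37 C. Compounds are added and incubated 40 hr at 37 C. CellTiter-Glo reagent is added for 30 min at room temperature before luminescence is read.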

[17] = qHTS assay for small molecule antagonists of retinoid X receptor alpha signaling (AID 588546; active = well fitted inhibition curve with a large enough effect in the signal ratio, with a control signal flat, not every such curve was filed as active; the % refers to the signal ratio;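 note: cells stimulated with 9-cis-retinoic acid as agonist; % is set by controls: 0 for no effect and ±100 for the full control effect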); details: HEK293T RXRa-UAS-bla, beta-lactamase ratio, antagonist mode; measured here: W530 green channel, cytotoxicity proxy
Procedure, shortened: (§1)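 Beta-lactamase reporter inhibition, read as CCF4 fluorescence ratio (ex 405, em 460/530 nm) after 2 h at RT. HEK293T UAS-bla cells, 2500/well, were stimulated with 9-cis-RA at 500 or 100 nM final alongside test compound for 18 h at 37 C.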

[18] = target: Retinoic acid receptor RXR-alpha (Homo sapiens) (UniProt P19793); test: as above; details: HEK293T RXRa-UAS-bla, beta-lactamase ratio, antagonist mode
Procedure, shortened: as §1

[19] = qHTS assay for environmental chemicals that activate the Aryl hydrocarbon Receptor (AhR) signaling pathway (AID 651777); details: 1A2-DRE human hepatoma cells, luciferase, 24 h; activation: stronger effect = higher value; note: % of control where 0% means no effect; nearly all actives have a fitted effect of over 15% in size
Procedure, shortened: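 Quantitative HTS in stably transfected human liver-derived cells whose luciferase gene sits downstream of the CYP1A2 promoter and dioxin response element. After 24 hr exposure at 37 C, One-Glo luminescence was measured.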

[20] = Cell Viability - LYMP2-002 (AID 977); details: LYMP2-002 lymphoblastoid cell viability, qHTS; series mostly up to 92.2 µM;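 note: compound exposure lasted 24 h at 37 °C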; note: potency is the fitted concentration of half-maximal effect
Procedure, shortened: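 In this qHTS viability screen, 2500 human lymphoblastoid cells per well receive compound for 24 hr at 37 C, and luciferase-based ATP luminescence gives the viability signal. Tetraoctylammonium bromide serves as positive control.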

Chain of Retinoic acid receptor RXR-alpha (Homo sapiens) (P19793 whole entry, looked up): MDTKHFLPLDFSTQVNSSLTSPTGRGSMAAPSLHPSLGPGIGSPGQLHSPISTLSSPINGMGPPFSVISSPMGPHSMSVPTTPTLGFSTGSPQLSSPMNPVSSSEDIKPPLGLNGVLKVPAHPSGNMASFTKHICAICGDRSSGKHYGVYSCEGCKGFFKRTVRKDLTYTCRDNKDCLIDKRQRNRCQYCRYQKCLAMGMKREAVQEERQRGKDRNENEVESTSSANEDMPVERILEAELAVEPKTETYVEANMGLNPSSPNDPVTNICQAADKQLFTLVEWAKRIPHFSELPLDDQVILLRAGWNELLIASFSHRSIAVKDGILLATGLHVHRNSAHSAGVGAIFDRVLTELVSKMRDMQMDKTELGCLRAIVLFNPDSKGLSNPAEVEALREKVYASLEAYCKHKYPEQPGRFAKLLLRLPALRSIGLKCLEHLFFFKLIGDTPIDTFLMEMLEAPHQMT

C=CC(C)(O)CCCC(C)CCCC(C)CCCC(C)C (centres undefined)
inactive: Potency [1] > 92 µM | Potency [2] > 92 µM | Potency [3] | Potency [4] | Potency [5] | Potency [6] | Potency [7] | Potency [8] | Potency [9] | Potency [10] | Potency [11] | Potency [12] | Potency [13] | Potency [14] | Potency [15] | Potency [16] | max response [18] 7.39% | activation [19] -0.417%
-10.2%: max response [17]

CC(/C=C/C=C(C)/C=C/C(=O)O)=C\C=C\C=C(C)\C=C\C=C(C)\C=C\C(=O)O
active: Potency [7] 50.1 µM
-20%: max response [17]
inactive: Potency [1] > 92 µM | Potency [2] > 92 µM | Potency [3] | Potency [5] | Potency [6] | Potency [8] | Potency [9] | Potency [10] | Potency [11] | Potency [20] | Potency [12] | Potency [13] | Potency [14] | Potency [15] | Potency [16] | max response [18] 16.8% | activation [19] 9.06%

Brc1cc(Br)c(Oc2cc(Br)c(Br)cc2Br)cc1Br
inactive: Potency [1] > 92 µM | Potency [2] > 92 µM | Potency [3] | Potency [4] | Potency [5] | Potency [6] | Potency [7] | Potency [8] | Potency [9] | Potency [10] | Potency [11] | Potency [20] | Potency [12] | Potency [13] | Potency [14] | Potency [15] | Potency [16] | activation [19] -1.17%

c1ccc(Nc2cccc3ccccc23)cc1
inactive: Potency [1] > 92 µM | Potency [2] > 92 µM | Potency [3] | Potency [4] | Potency [5] | Potency [6] | Potency [7] | Potency [8] | Potency [9] | Potency [10] | Potency [11] | Potency [20] | Potency [12] | Potency [13] | Potency [14] | Potency [15] | Potency [16] | max response [18] -23.3%
1.85%: max response [17]

Cc1ccccc1OCC1CO1 (centres undefined)
-1.65%: max response [17]
inactive: Potency [1] > 92 µM | Potency [2] > 92 µM | Potency [3] | Potency [4] | Potency [5] | Potency [6] | Potency [7] | Potency [8] | Potency [9] | Potency [10] | Potency [11] | Potency [20] | Potency [12] | Potency [13] | Potency [14] | Potency [15] | Potency [16] | max response [18] 0.471% | activation [19] -0.0777%

c1cc2c3c(c1)ccc1cccc(c13)C2
-1.55%: max response [17]
inactive: Potency [1] > 92 µM | Potency [2] > 92 µM | Potency [3] | Potency [4] | Potency [5] | Potency [6] | Potency [7] | Potency [8] | Potency [9] | Potency [10] | Potency [11] | Potency [20] | Potency [12] | Potency [13] | Potency [14] | Potency [15] | Potency [16] | max response [18] -11.6% | activation [19] -0.581%

Oc1cc2c(cc1O)[C@H]1c3ccc(O)c(O)c3OC[C@@]1(O)C2
-1.27%: max response [17]
inactive: max response [18] -15.2% | activation [19] -1.85%
active: Potency [7] 31.6 µM | Potency [8] 39.8 µM | Potency [9] 31.6 µM | Potency [10] 50.1 µM | Potency [11] 50.1 µM | Potency [20] 39.8 µM | Potency [12] 39.8 µM | Potency [13] 39.8 µM | Potency [14] 39.8 µM | Potency [15] 39.8 µM | Potency [16] 50.1 µM
